Hits are enriched below; roughly 21% of the tested compounds scored in any of these assays.
Pf growth 96h: Primary qHTS for delayed death inhibitors of the malarial parasite plastid, 96 hour incubation. Potency, µM (highest dose often 28.7 µM), inactives show top-dose activity change, negative = inhibition, hits mostly inhibitors. AID 504834, 2011. P. falciparum luciferase reporter growth, 96 h. actives 6.9% (n = 320,000); active = well fitted inhibition curve with a large enough effect; inconclusive = small, poorly fitted or top-dose-only effect, or another doubt; inactive = no such curve, though single readings can be large or run the other way; note: potency is the fitted concentration of half-maximal effect; % is set by controls: 0 for no effect and ±100 for the full control effect
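Luminescence readout: decreased luciferase signal marks inhibited growth of reporter-expressing P. falciparum in infected red cells (2% hematocrit, 0.05% parasitemia final), exposed to compound two generations (96 h, 37 C, 5% CO2).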
NS1 function inh: qHTS Assay for Inhibitors of Influenza NS1 Protein Function. actives 0.4% (n = 270,000). Potency, µM (doses to about 46.1 µM), inactives show at the highest dose activity, positive = more growth; note: potency is the fitted concentration of half-maximal effect; actives are rising curves; nearly all actives have a fitted effect of over 50% in size
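Read-out: OD600 growth recovery of NS1-expressing budding yeast. Cells grown overnight at 30C in -URA glucose medium, washed, resuspended and diluted 1:100 in 2% galactose assay medium, pH 6.0. Same strain lacking NS1 served as positive control.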
Pf growth 48h: Primary qHTS for delayed death inhibitors of the malarial parasite plastid, 48 hour incubation | AID 504832, 2011 | P. falciparum luciferase growth in erythrocytes, 48 h | Potency, µM (doses to about 28.7 µM), for inactives: at the top dose activity change, negative = inhibition, hits mostly inhibitors | actives 5.9% (n = 310,000); active = well fitted inhibition curve with a large enough effect; inconclusive = small, poorly fitted or top-dose-only effect, or another doubt; inactive = no such curve, though single readings can be large or run the other way; note: potency is the fitted concentration of half-maximal effect; % is set by controls: 0 for no effect and ±100 for the full control effect
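Parasite viability was followed by luminescence of a genomically integrated firefly luciferase. Cultures held 0.1% parasitemia at 2% hematocrit (final), incubated under 5% CO2 at 37 C.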
SARS PLpro yeast: qHTS of Yeast-based Assay for SARS-CoV PLP; S. cerevisiae expressing SARS-CoV PLpro, growth rescue; Potency, µM (highest dose often 32.9 µM), for inactives: at the highest dose activity, positive = growth rescue, hits mostly activators; actives 0.19% (n = 330,000); note: potency is the fitted concentration of half-maximal effect; 0% is about no effect; nearly all actives have a fitted effect of over 55% in size
Shiga inhibitor: A qHTS for Small Molecule Inhibitors of Shiga Toxin | Vero cells, Shiga toxin protein synthesis inhibition reporter | inhibition, % at 38.7 µM | actives 9.2% (n = 290,000) | AID 2315, 2010; in the data active = inhibition mostly above about 28%, no sharp cut-off; inactive = mostly below about 43%; note: 0% is about no effect
Cycloheximide cs: Cycloheximide Counterscreen for Small Molecule Inhibitors of Shiga Toxin; cell reporter, cycloheximide protein synthesis inhibition counterscreen; max response, %; actives 12% (n = 300,000); in the data active = max response mostly above about 13%, no sharp cut-off; inactive = mostly below about 14%; note: read at 38.3 µM for the half of the compounds with a filed dose; 0% is about no effect
* marks the source's active call; other numbers are inactive results; ? = inconclusive; . = no result shown; + = active, no number. Unless noted, calls come from the whole dose curve.

SMILES	Pf growth 96h	NS1 function inh	Pf growth 48h	SARS PLpro yeast	Shiga inhibitor	Cycloheximide cs
O=C(c1ccccc1)c1ccc(OCC(O)CNC2CCCc3ccccc32)cc1 (stereo not given)	10.4µM*	8.7%	?	-16.7%	-9.8	-8.9
Cc1cccc(NC(=S)NCCc2ccccc2)c1C	?	-103.9%	?	-6.5%	10.2	7.2
O=C(CSc1ccccn1)Nc1ccc(Cl)c([N+](=O)[O-])c1	?	.	401.8%	-3.0%	29.9	12.2
CCC(CO)Nc1ncnc2c1cnn2-c1ccc(Cl)cc1 (stereo not given)	249.1%	-3.7%	.	5.1%	46.6	39.8*
Cc1nc2cc(NC(=O)N3CCCCC3)ccc2n1C	?	7.9%	95.7%	16.7%	43.8*	18.6*
Fc1ccc(-c2nc3c(Cl)cc(C(F)(F)F)cn3c2Cl)cc1	63.0%	12.8%	72.8%	-1.1%	+	31.9*
O=S(=O)(c1cccs1)N1CN(Cc2ccco2)c2nc3ccccc3nc21	?	-5.8%	?	-0.4%	39.7*	30.8*
N/C(=N\OC(=O)c1cc(Cl)ccc1Cl)c1cccnc1	?	-15.0%	.	1.6%	56.4	33.9*
COc1ccc(N(CC(=O)NCc2cccs2)S(=O)(=O)c2c(C)nn(C)c2C)cc1	?	-1.6%	.	-0.4%	-25.3	10.1
O=C(OCC#CCNc1nnc(-c2cccc3ccccc23)o1)c1cccs1	5.0%	.	?	-3.4%	.	.
Cc1ccc(C(=O)N/N=C/C=C/c2ccccc2)o1	280.0%	.	-28.1%	-1.6%	118.9*	22.4
CCCc1nc2ccccc2c(=O)n1CC(=O)c1ccc(F)cc1	16.6%	-2.4%	.	-1.1%	-3.3	1.2
COc1ccc(S(=O)(=O)N2CCCC(C(=O)N3CCCC3)C2)cc1OC (stereo not given)	?	.	-5.8%	0.5%	.	.
Cc1ccc2nc(N(CCCN(C)C)C(=O)c3ccco3)sc2c1	-9.5%	.	37.4%	0.5%	53.4	17.2
O=C(CCc1c[nH]c2ccccc12)N1CCN(c2ccc(O)cc2)CC1	?	.	?	-0.1%	12.9	2.1
Oc1ccc2ccc3[nH]cnc3c2c1	39.8%	0.8%	?	3.3%	74.1*	52.9*
O=C(CCl)Nc1ncc(S(=O)(=O)c2ccc([N+](=O)[O-])cc2)s1	.	.	.	-0.1%	.	.
COc1ccc(N(C(=O)CNC(=O)c2ccco2)C(C(=O)NCC2CCCO2)c2ccccc2)c(OC)c1 (stereo not given)	1.3%	-3.9%	-9.0%	-2.5%	-7.8	-5.1
CC(c1ccco1)N(C(=O)c1ccc(Cl)s1)c1ccccn1 (stereo not given)	?	-10.8%	13.7%	1.6%	42.8*	18.6*
CSCC[C@H](NC(=O)c1cccs1)C(=O)N1CCC2(CC1)NCCc1[nH]cnc12	17.7%	2.8%	12.8%	22.3%	-5.8	-2.7
COC(=O)c1ccc(CSc2nc(-c3ccccc3)cs2)o1	-3.5%	-16.2%	8.7%	-1.1%	44.8	21.9*
Brc1ccccc1OCCCCN1CCCCC1	?	-10.5%	?	-2.7%	-5.0	1.3
COc1ccc(NS(=O)(=O)c2cccc(-c3nnc(-c4ccccc4)o3)c2)cc1	?	-20.9%	?	-11.5%	56.6*	14.8*
COc1ccc(CC2=C(O)c3ccccc3C(=O)C2=O)cc1	152.9%	-125.3%	-9.9%	-8.3%	-14.6	-3.8
COc1ccc(NC(=O)c2oc3ccccc3c2C)c(OC)c1	-14.4%	-4.4%	17.5%	-4.2%	46.5*	16.1*
SMILES	Pf growth 96h	NS1 function inh	Pf growth 48h	SARS PLpro yeast	Shiga inhibitor	Cycloheximide cs
C=CCn1c(COc2cccc(C)c2)nnc1SC(C)C(=O)NC1CC1 (stereo not given)	13.1µM*	.	?	-6.6%	.	.
CN(C)/C=N/c1sc2c(c1C#N)CCCCC2	85.5%	-12.2%	94.8%	-5.2%	20.0*	56.5*
COc1ccc(Br)cc1C(=O)Nc1cccc(C)c1	?	-47.8%	.	-0.1%	-6.1	-5.8
C=CCC1(CC=C)CCCN1C(=O)c1cc(COc2cncc(Cl)c2)on1	?	-42.5%	?	-0.9%	34.6*	36.1*
COc1cc(/C=N/NC(=O)c2ccc(F)cc2)ccc1OC(=O)c1ccco1	54.7%	-25.6%	47.7%	9.0%	51.7	21.2*
CCN1CCN(c2nc3ccccn3c(=O)c2C=O)CC1	25.8%	2.8%	16.0%	2.1%	-4.0	-2.0
C(#CCN1CCC(Cc2ccccc2)CC1)COCCOCc1ccccc1	-1.1%	-1.9%	-7.6%	-17.8%	-10.2	-2.8
N#Cc1nc(-c2ccco2)oc1N1CCC(Cc2ccccc2)CC1	-36.6%	6.6%	.	-2.4%	-2.8	-3.9
